In PubChem BioAssay AID1159580 (chemical genetic matrix, 2015):
About 2,000 (36%) of roughly 5,500 compounds were called active. Not shown: some 18% with an inconclusive outcome. No stated cut-off is given here; in the data, active means normalized growth mostly below about 0.91 (no sharp cut-off); inconclusive means no clear call, values can overlap the other calls; inactive means mostly above about 0.92. The list shows a part of the results.

Assay: chemical genetic growth profiling, strain panel (AID 1159580);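 further: tested at 20 µM; growth read once vehicle control cultures reached saturation at 30 °C; 1 = growth at the plate median or of vehicle wells; lower values mean less growth of the strain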
Settings: growth OD

Measured: normalized growth

CC(=O)NC(=O)/C(C#N)=C/N1CCN(Cc2ccccc2)CC1
inactive: S. cerevisiae deletion strains, locus YAL013W, strain DEP1, active compounds read low 0.987 | S. cerevisiae deletion strains, locus YBR229C, strain ROT2, active compounds read low 0.989 | S. cerevisiae deletion strains, locus YDL101C, strain DUN1, active compounds read low 1.01 | S. cerevisiae deletion strains, locus YDL134C, strain PPH21, active compounds read low 1.01 | S. cerevisiae deletion strains, locus YDR150W, strain NUM1, active compounds read low 0.969 | S. cerevisiae deletion strains, locus YEL061C, strain CIN8, active compounds read low 0.996 | S. cerevisiae deletion strains, locus YGR078C, strain PAC10, active compounds read low 0.994 | S. cerevisiae deletion strains, locus YHR030C, strain SLT2, active compounds read low 0.947 | S. cerevisiae deletion strains, locus YHR087W, strain rtc3, active compounds read low 0.994 | S. cerevisiae deletion strains, locus YJR043C, strain POL32, active compounds read low 0.976 | S. cerevisiae deletion strains, locus YJR075W, strain HOC1, active compounds read low 1.01 | S. cerevisiae deletion strains, locus YKL190W, strain CNB1, active compounds read low 1 | S. cerevisiae deletion strains, locus YLR039C, strain RIC1, active compounds read low 1.01 | S. cerevisiae deletion strains, locus YLR058C, strain SHM2 (second series), active compounds read low 0.988 | S. cerevisiae deletion strains, locus YLR085C, strain ARP6, active compounds read low 1.07 | S. cerevisiae deletion strains, locus YLR262C, strain YPT6, active compounds read low 0.982 | S. cerevisiae deletion strains, locus YML094W, strain GIM5, active compounds read low 1.01 | S. cerevisiae deletion strains, locus YMR219W, strain ESC1, active compounds read low 1 | S. cerevisiae deletion strains, locus YMR263W, strain SAP30, active compounds read low 0.997 | S. cerevisiae deletion strains, locus YMR307W, strain GAS1, active compounds read low 1.11 | S. cerevisiae deletion strains, locus YNL128W, strain TEP1, active compounds read low 0.981 | S. cerevisiae deletion strains, locus YNL153C, strain GIM3, active compounds read low 0.977 | S. cerevisiae deletion strains, locus YNL298W, strain CLA4 (second series), active compounds read low 0.95 | S. cerevisiae deletion strains, locus YNL322C, strain KRE1, active compounds read low 0.991 | S. cerevisiae deletion strains, locus YNR030W, strain Alg12, active compounds read low 0.987 | S. cerevisiae deletion strains, locus YPL055C, strain LGE1, active compounds read low 1.05 | S. cerevisiae deletion strains, locus YPL241C, strain CIN2, active compounds read low 0.989 | S. cerevisiae deletion strains, locus YPR135W, strain CTF4, active compounds read low 0.886 | S. cerevisiae strains, strain wild type, active compounds read low 0.974

CC(=O)OC[C@H]1O[C@@H](Oc2cc(OC(C)=O)c3c(=O)cc(-c4ccc(OC(C)=O)cc4)oc3c2)[C@H](OC(C)=O)[C@@H](OC(C)=O)[C@@H]1OC(C)=O
inactive: S. cerevisiae deletion strains, locus YAL021C, strain ccr4, active compounds read low 1.04 | S. cerevisiae deletion strains, locus YAL026C, strain drs2, active compounds read low 1 | S. cerevisiae deletion strains, locus YAL030W, strain snc1, active compounds read low 1.01 | S. cerevisiae deletion strains, locus YBL061C, strain skt5, active compounds read low 0.981 | S. cerevisiae deletion strains, locus YBR009C, strain hhf1, active compounds read low 0.998 | S. cerevisiae deletion strains, locus YBR023C, strain chs3, active compounds read low 0.999 | S. cerevisiae deletion strains, locus YBR171W, strain sec66, active compounds read low 0.981 | S. cerevisiae deletion strains, locus YBR231C, strain swc5, active compounds read low 0.955 | S. cerevisiae deletion strains, locus YBR279W, strain paf1, active compounds read low 0.997 | S. cerevisiae deletion strains, locus YCL011C, strain gbp2, active compounds read low 1 | S. cerevisiae deletion strains, locus YCL016C, strain dcc1, active compounds read low 1.06 | S. cerevisiae deletion strains, locus YCL069W, strain vba3, active compounds read low 0.979 | S. cerevisiae deletion strains, locus YCR088W, strain abp1, active compounds read low 0.989 | S. cerevisiae deletion strains, locus YDL005C, strain med2, active compounds read low 0.977 | S. cerevisiae deletion strains, locus YDL040C, strain nat1, active compounds read low 1.02 | S. cerevisiae deletion strains, locus YDR001C, strain nth1, active compounds read low 1 | S. cerevisiae deletion strains, locus YDR069C, strain doa4, active compounds read low 0.953 | S. cerevisiae deletion strains, locus YDR137W, strain rgp1, active compounds read low 1.09 | S. cerevisiae deletion strains, locus YDR159W, strain sac3, active compounds read low 0.963 | S. cerevisiae deletion strains, locus YDR195W, strain ref2 0.936 | S. cerevisiae deletion strains, locus YDR297W, strain sur2, active compounds read low 0.988 | S. cerevisiae deletion strains, locus YDR334W, strain swr1, active compounds read low 0.979 | S. cerevisiae deletion strains, locus YDR335W, strain msn5, active compounds read low 0.989 | S. cerevisiae deletion strains, locus YDR392W, strain spt3, active compounds read low 0.966 | S. cerevisiae deletion strains, locus YEL003W, strain gim4, active compounds read low 0.979 | S. cerevisiae deletion strains, locus YEL037C, strain rad23, active compounds read low 0.986 | S. cerevisiae deletion strains, locus YEL061C, strain CIN8 (second series), active compounds read low 0.999 | S. cerevisiae deletion strains, locus YER015W, strain faa2, active compounds read low 1 | S. cerevisiae deletion strains, locus YER016W, strain bim1, active compounds read low 1.02 | S. cerevisiae deletion strains, locus YER111C, strain swi4, active compounds read low 1.03 | S. cerevisiae deletion strains, locus YER155C, strain BEM2 (second series), active compounds read low 0.985 | S. cerevisiae deletion strains, locus YFR010W, strain ubp6, active compounds read low 0.975 | S. cerevisiae deletion strains, locus YGL167C, strain pmr1, active compounds read low 0.992 | S. cerevisiae deletion strains, locus YGL173C, strain kem1, active compounds read low 0.973 | S. cerevisiae deletion strains, locus YGL227W, strain vid30, active compounds read low 0.995 | S. cerevisiae deletion strains, locus YGL240W, strain doc1, active compounds read low 0.983 | S. cerevisiae deletion strains, locus YGL253W, strain hxk2, active compounds read low 0.968 | S. cerevisiae deletion strains, locus YHR013C, strain ard1, active compounds read low 1.01 | S. cerevisiae deletion strains, locus YHR027C, strain rpn1, active compounds read low 1.01 | S. cerevisiae deletion strains, locus YHR142W, strain chs7, active compounds read low 1.02 | S. cerevisiae deletion strains, locus YJL092W, strain hpr5, active compounds read low 0.995 | S. cerevisiae deletion strains, locus YJL095W, strain BCK1 (second series), active compounds read low 1.04 | S. cerevisiae deletion strains, locus YJL115W, strain asf1, active compounds read low 0.98 | S. cerevisiae deletion strains, locus YJL129C, strain trk1, active compounds read low 0.984 | S. cerevisiae deletion strains, locus YJL154C, strain vps35, active compounds read low 0.98 | S. cerevisiae deletion strains, locus YJL164C, strain tpk1, active compounds read low 1.02 | S. cerevisiae deletion strains, locus YJL166W, strain qcr8, active compounds read low 0.989 | S. cerevisiae deletion strains, locus YJL187C, strain SWE1, active compounds read low 1 | S. cerevisiae deletion strains, locus YKL160W, strain elf1, active compounds read low 1.02 | S. cerevisiae deletion strains, locus YKR026C, strain gcn3, active compounds read low 0.977 | S. cerevisiae deletion strains, locus YKR091W, strain srl3, active compounds read low 0.999 | S. cerevisiae deletion strains, locus YLL001W, strain dnm1, active compounds read low 0.947 | S. cerevisiae deletion strains, locus YLL026W, active compounds read low 0.99 | S. cerevisiae deletion strains, locus YLL041C, strain sdh2, active compounds read low 0.991 | S. cerevisiae deletion strains, locus YLR027C, strain aat2, active compounds read low 0.981 | S. cerevisiae deletion strains, locus YLR221C, strain rsa3, active compounds read low 0.971 | S. cerevisiae deletion strains, locus YLR258W, strain gsy2, active compounds read low 1.01 | S. cerevisiae deletion strains, locus YLR262C, strain YPT6 (second series), active compounds read low 0.998 | S. cerevisiae deletion strains, locus YLR320W, strain mms22, active compounds read low 0.993 | S. cerevisiae deletion strains, locus YLR342W, strain FKS1, active compounds read low 0.985 | S. cerevisiae deletion strains, locus YLR357W, strain rsc2, active compounds read low 0.967 | S. cerevisiae deletion strains, locus YLR370C, strain arc18, active compounds read low 0.981 | S. cerevisiae deletion strains, locus YLR384C, strain iki3, active compounds read low 0.965 | S. cerevisiae deletion strains, locus YML120C, strain ndi1, active compounds read low 0.998 | S. cerevisiae deletion strains, locus YMR058W, strain fet3, active compounds read low 0.994 | S. cerevisiae deletion strains, locus YMR125W, strain sto1, active compounds read low 1 | S. cerevisiae deletion strains, locus YMR129W, active compounds read low 0.987 | S. cerevisiae deletion strains, locus YMR205C, strain PFK2, active compounds read low 1.01 | S. cerevisiae deletion strains, locus YMR231W, strain pep5, active compounds read low 0.969 | S. cerevisiae deletion strains, locus YNL071W, strain lat1, active compounds read low 0.998 | S. cerevisiae deletion strains, locus YNL209W, strain ssb2, active compounds read low 1 | S. cerevisiae deletion strains, locus YNL248C, strain rpa49, active compounds read low 0.961 | S. cerevisiae deletion strains, locus YNL322C, strain KRE1 (second series), active compounds read low 1.01 | S. cerevisiae deletion strains, locus YNR049C, strain mso1, active compounds read low 0.989 | S. cerevisiae deletion strains, locus YOR001W, strain rrp6, active compounds read low 0.953 | S. cerevisiae deletion strains, locus YOR070C, strain gyp1, active compounds read low 1.06 | S. cerevisiae deletion strains, locus YOR080W, strain dia2, active compounds read low 0.98 | S. cerevisiae deletion strains, locus YOR083W, strain WHI5, active compounds read low 1.03 | S. cerevisiae deletion strains, locus YOR106W, strain vam3, active compounds read low 1.01 | S. cerevisiae deletion strains, locus YOR265W, strain rbl2, active compounds read low 0.992 | S. cerevisiae deletion strains, locus YOR270C, strain vph1, active compounds read low 0.958 | S. cerevisiae deletion strains, locus YOR290C, strain snf2, active compounds read low 1.12 | S. cerevisiae deletion strains, locus YPL051W, strain arl3, active compounds read low 0.981 | S. cerevisiae deletion strains, locus YPL078C, strain atp4, active compounds read low 1.03 | S. cerevisiae deletion strains, locus YPL106C, strain sse1, active compounds read low 1.01 | S. cerevisiae deletion strains, locus YPL240C, strain hsp82, active compounds read low 0.989
